These sequences were tested on LXRa homodimer (NR concentration 270 nM) (assay: PBM binding z-score (relative to random genomic background probes); higher = stronger binding; sequences stand for … in GC…GCGATTGACAGCGTAGAATGAAGG).
How it was run: (§1)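 Random background probes are the reference for binding z-scores. These scores derive from regression-normalized fluorescence on custom Agilent 4×180K protein-binding microarrays incubated 1 h with ligand-free nuclear receptor dimers. Binding was detected with antibodies against each partner (one per run).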

Sequence	PBM binding z-score
CCTTACGGGTCACTAACAGGTTATAGCATTTGGA	0.54
CCTACTAGGCCAAAGGTCATTGATTCCAATGCTC	4.69
TAGCCTAGGTTATTCAGGGGCCAGTATAGAAAGC	-0.0903
ATCGGAAGGTCGTGAGGTGAGTATACAGAAAGGC	0.212
CGTCCAAGGTCAATGGTAGGTCAGTGAAAGCATT	2.66
TCTAGTTGGTCACGGAGGTCGCACACGACGGGTA	-0.0222
CCGACTGGGGCAGAAAGGTTACCATGCCATCCGG	-0.401
CCTACTGGGCCAAAAAGGTGATTGATGCCGATAA	-0.405
TCATATAGGTAAAGGCGAAAGTCGAACGATATGA	-0.495
AGAAAGAGGTTAAGATCAGGGAAACAGAATACAT	0.396
TCATATAGGTAAGGGTGAAAGTCGAACGATATGA	-0.00999
GGAACGAGGGCATTCGACTTGATAGCATGGCGAT	-0.634
AGAATGAGGTTATTAAGATCACGGAATTGCGGTC	0.215
ATATGTACGTTAGCTGGGGTCATTCAGACTAGGC	2.29
CCTTTTAGTTGACCATAAGGGCAACCGAAGCTCG	0.344
CCTACTGGGCCAAAGTTCATTGATTCCAATGCTC	4.36
ATTCAAAGTTCAGGACGAGGTAACGTAAAGCACG	1.92
TCATATATGTAATACAGGTGAAAGTCGGCATCTA	0.168
TCTCGGAGGACACGAAAGGTCAGAGTTCGACATC	4.17
GCTAGCAGGCCATATGGGTCACTCAATGACGGGC	-0.185

Sequence	PBM binding z-score
CCAGACAGGTGAAAGGTAACTGAGTCTGGTACGC	-0.565
AGTCAAAGTTCATCTCGGTAACGTAAGATATGCT	5.38
AATACAGGGTCATCGTAGGCTAGAGTACGCACAG	2.25
CGTCAAAGTTCAACTAAGGTAACGGAAAGCACGC	3.33
AATACAGGTTCACTAGGCCAGAGTAGGTACGAAT	0.711
ATACCATGGTGATCGTGAGGTCGTTGATACTAAC	0.284
TCGAGTAGGTTAGGGGCATTCCGAATGGCGTCGA	-0.233
AATACAGGGTCATCGTAGGCCAGAGTACGCACAG	2.44
ATCTCTAGGTAAAGCTAGTTCAGTGAATGCAAAT	-0.0105
GCGACTGGGGCATCAGCAGGTTACCATCACTTAA	-0.321
CAAACTAAGTCACAGAGGTCAAAGTCCGTGCGTA	5.8
TGGCCTAGGTCATTCAGGGGCCAGTATAGAAAGC	0.183
CAAACTAGGTCACGAAGGGTCAAAGTCGAATGAC	4.6
TCTTGTAGATCAATAGAGGTTAACAAAGTGCGCT	0.47
TCTTGTCGATCAAGCAGGTTAAGAAAGCCTGAGT	-0.542
TAGCCTAGGTCATGCAGGGGCCAGTATAGAAAGC	-0.0993
CCTCGGAGGACAACAGGAAGTCAGAGCTGCCAGA	-0.458
AGTCAACGTTCACTAGGTAACGTAAGATTCAGCT	-0.401
AAAATGAGGTTATACGTAGATCAGGGAAGAAAGT	0.225
TCATATAGTTAAAGGTGAAAGTCGAACGATATGA	-0.183

What follows are sequences tested on LXRb:RXRa (NR concentration 270 nM, RXRa partner concentration 90 nM) in the same assay as above.
How it was run: as §1

Sequence	PBM binding z-score
CCTTACGGGTCACTAACAGGTTATAGCATTTGGA	3.4
CCTACTAGGCCAAAGGTCATTGATTCCAATGCTC	5.36
TAGCCTAGGTTATTCAGGGGCCAGTATAGAAAGC	1.24
ATCGGAAGGTCGTGAGGTGAGTATACAGAAAGGC	1.69
CGTCCAAGGTCAATGGTAGGTCAGTGAAAGCATT	4.27
TCTAGTTGGTCACGGAGGTCGCACACGACGGGTA	1.04
CCGACTGGGGCAGAAAGGTTACCATGCCATCCGG	0.479
CCTACTGGGCCAAAAAGGTGATTGATGCCGATAA	-0.234
TCATATAGGTAAAGGCGAAAGTCGAACGATATGA	0.229
AGAAAGAGGTTAAGATCAGGGAAACAGAATACAT	2.31
TCATATAGGTAAGGGTGAAAGTCGAACGATATGA	0.694
GGAACGAGGGCATTCGACTTGATAGCATGGCGAT	-0.0929
AGAATGAGGTTATTAAGATCACGGAATTGCGGTC	1.57
ATATGTACGTTAGCTGGGGTCATTCAGACTAGGC	4.39
CCTTTTAGTTGACCATAAGGGCAACCGAAGCTCG	0.707
CCTACTGGGCCAAAGTTCATTGATTCCAATGCTC	2.6
ATTCAAAGTTCAGGACGAGGTAACGTAAAGCACG	2.22
TCATATATGTAATACAGGTGAAAGTCGGCATCTA	0.857
TCTCGGAGGACACGAAAGGTCAGAGTTCGACATC	3.5
GCTAGCAGGCCATATGGGTCACTCAATGACGGGC	0.489

Sequence	PBM binding z-score
CCAGACAGGTGAAAGGTAACTGAGTCTGGTACGC	0.528
AGTCAAAGTTCATCTCGGTAACGTAAGATATGCT	3.79
AATACAGGGTCATCGTAGGCTAGAGTACGCACAG	4.59
CGTCAAAGTTCAACTAAGGTAACGGAAAGCACGC	4.2
AATACAGGTTCACTAGGCCAGAGTAGGTACGAAT	1.5
ATACCATGGTGATCGTGAGGTCGTTGATACTAAC	1.08
TCGAGTAGGTTAGGGGCATTCCGAATGGCGTCGA	0.645
AATACAGGGTCATCGTAGGCCAGAGTACGCACAG	4.7
ATCTCTAGGTAAAGCTAGTTCAGTGAATGCAAAT	0.175
GCGACTGGGGCATCAGCAGGTTACCATCACTTAA	0.504
CAAACTAAGTCACAGAGGTCAAAGTCCGTGCGTA	5.22
TGGCCTAGGTCATTCAGGGGCCAGTATAGAAAGC	2.3
CAAACTAGGTCACGAAGGGTCAAAGTCGAATGAC	6.6
TCTTGTAGATCAATAGAGGTTAACAAAGTGCGCT	2.29
TCTTGTCGATCAAGCAGGTTAAGAAAGCCTGAGT	0.373
TAGCCTAGGTCATGCAGGGGCCAGTATAGAAAGC	2.24
CCTCGGAGGACAACAGGAAGTCAGAGCTGCCAGA	-0.667
AGTCAACGTTCACTAGGTAACGTAAGATTCAGCT	-0.00739
AAAATGAGGTTATACGTAGATCAGGGAAGAAAGT	1.87
TCATATAGTTAAAGGTGAAAGTCGAACGATATGA	1.25

From the supplement of paper PMC6555819
